Out of some 360,000 compounds screened, about 11,000 (3.1%) were called active. About 4% were inconclusive and are not listed. Only a selection was taken, and actives are over-represented in it overall. Values without a mark were called inactive. Calls come from the whole dose curve; as a rule, active = well fitted inhibition curve with a large enough effect; inconclusive = small, poorly fitted or top-dose-only effect; inactive = no such curve, though single readings can be large or run the other way.
% is set by controls: 0 for no effect and ±100 for the full control effect; potency is the fitted concentration of half-maximal effect.

This assay deals with Schistosoma mansoni thioredoxin glutathione reductase (TGR) (UniProt Q962Y6). In words: qHTS Assay for the Inhibitors of Schistosoma Mansoni Peroxiredoxins. Note: nearly all actives have a fitted effect of over 60% in size. As to conditions: purified TGR, DTNB reduction, TNB absorbance 405 nm; series mostly up to 114 µM; activity change, negative = inhibition: at the top concentration. An outline of the steps:
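First, TGR (20 nM dispensed) and NADPH were mixed with compound. Second, a 15 min room-temperature incubation followed. Third, further NADPH and then DTNB were added to start the reaction. Finally, TNB absorbance was monitored kinetically.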
Background: Quantitative high-throughput screening tests each substance at several concentrations.
As for `CCCCCn1c(=O)[nH]c2cc(C(=O)Nc3cc(C)cc(C)c3)ccc2c1=O`, the “activity change, negative = inhibition” value was 0.323%.
Still for that read-out and setting: the figure for `O=C1CC[C@H](O)CCN1[C@H](CSc1ccc(Br)cc1)Cc1ccccc1` is -6.32%; for `C[C@H]1CCC(=O)N([C@H](CSc2ccccc2)Cc2ccccc2)CC1` it is -20%.
For the molecule `COc1ccc(C=C(C#N)C#N)c(CSc2ccccn2)c1`, the Potency is 1 µM (active).
As for `COc1cccc(NC(=O)CSC2=Nc3ccccc3C3=NC(CC(=O)NC4CCCCC4)C(=O)N23)c1` (configuration not stated), the “activity change, negative = inhibition” value was 3.31%.
Consider `CC(=O)c1ccc(NC(=O)c2nc3nc(C)cc(C(F)F)n3n2)cc1`, for which the “activity change, negative = inhibition” value was -2.5%.
The same measure, in the same setting: the figure for `O=C(NNC(=S)Nc1ccc(Br)cc1Cl)c1ccco1` is -15.5%.
Take `Cc1ccc(CNC(=O)C2(C(F)(F)F)C/C(=C\Cc3ccccc3)CCCO2)o1` (configuration not stated): the Potency was 20 µM (active).
Consider `COc1ccccc1/C=C/C(=O)NC(=S)N1CCOCC1`, for which the “activity change, negative = inhibition” value was -5.17%.
With `COc1ccc(Cl)cc1C(=O)NNC(=S)NC(=O)/C=C/c1ccco1`, the “activity change, negative = inhibition” value was -28.9%.
Turning to `CCN1CCN(C(c2ccc(C)cc2)c2c(O)cc(C)n(Cc3ccco3)c2=O)CC1` (configuration not stated), the Potency is 4.47 µM (active).
On to `COc1ccc(/C=C/C(=O)NC(=S)N2CCCC(C(N)=O)C2)cc1` (configuration not stated), for which the “activity change, negative = inhibition” value is 3.32%.
As for `O=C(Nc1ccc2nc(SCC(=O)N3CCCc4ccccc43)sc2c1)c1ccc(Cl)cc1`, the “activity change, negative = inhibition” value is 9.24%.
The same measure, in the same setting: the figure for `COc1ccccc1-c1noc(CSc2nnc(-c3ccccc3)n2-c2ccc(C)c(C)c2)n1` is 4.75%.
On to `Cc1cccc(-c2nnc(SCC(=O)N3CCCc4ccccc43)o2)c1`, for which the “activity change, negative = inhibition” value is 0.677%.
For `COc1ccc(-n2c(SCC(=O)Nc3ccc(Cl)c(C)c3)nc3n[nH]c(C)c3c2=N)cc1`, the “activity change, negative = inhibition” value was 5.5%.
Turning to `C/C(=N/OC(=O)c1c(-c2c(F)cccc2Cl)noc1C)c1cnccn1`, the “activity change, negative = inhibition” value was -3.61%.
As to `COc1ccc2oc(=N)c(C(=O)Nc3ccc(Br)cc3)cc2c1`, the “activity change, negative = inhibition” value was 3.72%.
On to `Cc1[nH]c(=O)c(C(=O)/C=C/c2ccccc2)c2c1CCCC2`, for which the Potency is 35.5 µM (active).
Take `COc1ccccc1N1CCN(S(=O)(=O)CCNC(=O)COc2ccc(F)cc2)CC1`: the “activity change, negative = inhibition” value was -2.42%.
As to `CCOc1ccc(NC(=O)CN(Cc2ccccc2)S(=O)(=O)c2ccc(Cl)cc2)cc1`, the “activity change, negative = inhibition” value was -0.203%.
For the molecule `Cc1noc(C)c1C(=O)NCC1COc2ccccc2O1` (configuration not stated), the “activity change, negative = inhibition” value was 14.9%.
Same read-out and setting: the figure for `CC1(C)N=C(SCc2ccccc2Cl)c2ccccc2N1` is -1.4%.
Take `COc1ccc(NC(=O)CN(C)C(=O)c2cc(-c3ccc(C)o3)nc3ccccc23)cc1`: the Potency is 28.2 µM (active).
Regarding `Cc1noc(/C=C/c2ccco2)c1S(=O)(=O)N1CCC(C(=O)N2CCc3ccccc32)CC1`, the Potency was 44.7 µM (active).
Consider `COc1ccc(NC(=O)CSc2nccn2Cc2ccc3c(c2)OCO3)cc1`, for which the “activity change, negative = inhibition” value was -0.823%.
Regarding `CCC(=O)Nc1c(C(=O)N2CCN(c3ccc(F)cc3)CC2)oc2ccccc12`, the “activity change, negative = inhibition” value is -2.54%.
As to `Cc1cccc(NC(=O)/C(=C\c2ccco2)NC(=O)c2ccccc2)c1`, the Potency was 20 µM (active).
In the case of `Cc1cc(C)cc(NC(=S)NCCCN2CCOCC2)c1`, the “activity change, negative = inhibition” value is -16.2%.
On the same count and under the same terms, the figure for `Cc1ccc(-c2cc(N)n(Cc3cccc(Cl)c3)n2)cc1` is 8.78%; for `Cc1ccc(-n2nc(C)c(/C=N/NC(=O)c3cccs3)c2Cl)cc1` it is -6.16%.
With `CCOC(=O)c1ccc(-c2ccc(/C=C(\C#N)C(=O)Nc3ccc(C)cc3)o2)cc1`, the “activity change, negative = inhibition” value is 7.23%.
Same read-out and setting: the figure for `CCN(CC)C(=O)CSc1nc2ccsc2c(=O)n1Cc1ccccc1Cl` is 2.09%.
`C=Cc1ccc(Cn2c(C(=O)O)c(CNC3CCCC3)c3ccc(C)cc32)cc1`: the “activity change, negative = inhibition” value is -1.48%.
As for `CCN(CC)c1nn2c(=O)c(C(=O)NCCc3ccccc3)cnc2s1`, the “activity change, negative = inhibition” value is 37.5%.
As to `CN(C)C(CNC(=O)c1cccc(S(=O)(=O)Nc2ccc(Br)cc2)c1)c1ccco1` (configuration not stated), the Potency is 35.5 µM (active).
Take `O=C1C2C3C=CC(C4CC34)C2C(=O)N1/N=C/c1ccc(-c2ccccc2[N+](=O)[O-])o1` (configuration not stated): the “activity change, negative = inhibition” value is -5.26%.
On to `O=C(Nc1ccc(S(=O)(=O)Nc2ncccn2)cc1)c1cncc(Br)c1`, for which the “activity change, negative = inhibition” value is 3.58%.
Same read-out and setting: under `CN(Cc1ccccc1)C(=O)CCS(=O)(=O)c1cc(Br)cc2c1N(C(=O)C1CC1)CC2` stands -20.2%.
For `CCOc1ccccc1NC(=O)CSc1ncc(S(=O)(=O)c2ccc(C(C)(C)C)cc2)c(=O)[nH]1`, the “activity change, negative = inhibition” value is -1.94%.
Same read-out and setting: under `O=C(CC1C(=O)N(c2ccccc2)C(=O)N1CCc1cccs1)Nc1ccc(F)cc1` (configuration not stated) stands -4.99%.
On to `O=c1cc(CCl)nc2scc(-c3ccccc3)n12`, for which the Potency was 17.8 µM (active).
Take `COc1ccc(N2C(=O)CC(Sc3n[nH]c(-c4ccc(C)cc4)n3)C2=O)cc1` (configuration not stated): the Potency is 0.708 µM (active).
Consider `COc1ccc(NC(=O)CSc2ccc(-c3ccco3)nn2)c(OC)c1`, for which the Potency is 20 µM (active).
With `Brc1ccc2c(c1)NC(c1cccnc1)=NC(c1ccccc1)=N2`, the “activity change, negative = inhibition” value was -3.69%.
The same measure, in the same setting: the figure for `COc1ccccc1NC(=O)[C@H](COCc1ccccc1)NC(=O)OC(C)(C)C` is -24.2%.
Turning to `O=C(Nc1cccc2cccnc12)c1cccc2c(Br)cccc12`, the “activity change, negative = inhibition” value was -2.45%.
On the same count and under the same terms, under `COc1ccc2c(c1)c(N1CCCC1=O)c(C(=O)Nc1ccc(OC)c(Cl)c1)n2C` stands 7.32%.
Same read-out and setting: under `Cc1ccc(CSCC(=O)N(C)CC(=O)Nc2ccc(C)cc2)cc1` stands -1.39%; under `CCOC(=O)c1ccc(NC(=O)Cn2c(=O)n(-c3ccc(C)cc3)c(=O)c3c2cnn3C)cc1`, 1.17%.
Regarding `Cc1c(C(=O)NCc2ccccc2Br)oc2ccc3c(c12)C(=O)CC(C)(C)O3`, the “activity change, negative = inhibition” value was 1.93%.
For `O=C(NC(=S)Nc1ccc(Cl)c(C(=O)O)c1)c1cncc(Br)c1`, the Potency was 12.6 µM (active).
